# Assay results from paper PMC11062922 (Nature Chemical Biology, 2023).
# Where two headings read alike, the source gives them in different places.
# What was measured:
# AAK1 = test system: AAK1; design: species or system human, MV4-11 + K-562 + COLO205 + SK-N-BE2 + OVCAR-8; settings: read-out: apparent Kd, n = 1
# BMP2K = test system: BMP2K; design: species or system human, MV4-11 + K-562 + COLO205 + SK-N-BE2 + OVCAR-8; settings: read-out: apparent Kd, n = 1
# CSNK2A2 = test system: CSNK2A2; design: species or system human, MV4-11 + K-562 + COLO205 + SK-N-BE2 + OVCAR-8; settings: read-out: apparent Kd, n = 1
# FLT4 = test system: FLT4; design: species or system human, MV4-11 + K-562 + COLO205 + SK-N-BE2 + OVCAR-8; settings: read-out: apparent Kd, n = 1
# NUAK1 = test system: NUAK1; design: species or system human, MV4-11 + K-562 + COLO205 + SK-N-BE2 + OVCAR-8; settings: read-out: apparent Kd, n = 1
# CLK1 = test system: CLK1; design: species or system human, MV4-11 + K-562 + COLO205 + SK-N-BE2 + OVCAR-8; settings: read-out: apparent Kd, n = 1
# CLK4 = test system: CLK4; design: species or system human, MV4-11 + K-562 + COLO205 + SK-N-BE2 + OVCAR-8; settings: read-out: apparent Kd, n = 1
# GAK = test system: GAK; design: species or system human, MV4-11 + K-562 + COLO205 + SK-N-BE2 + OVCAR-8; settings: read-out: apparent Kd, n = 1
# GSK3A = test system: GSK3A; design: species or system human, MV4-11 + K-562 + COLO205 + SK-N-BE2 + OVCAR-8; settings: read-out: apparent Kd, n = 1
# GSK3B = test system: GSK3B; design: species or system human, MV4-11 + K-562 + COLO205 + SK-N-BE2 + OVCAR-8; settings: read-out: apparent Kd, n = 1
# PKN1 = test system: PKN1; design: species or system human, MV4-11 + K-562 + COLO205 + SK-N-BE2 + OVCAR-8; settings: read-out: apparent Kd, n = 1
# PKN3 = test system: PKN3; design: species or system human, MV4-11 + K-562 + COLO205 + SK-N-BE2 + OVCAR-8; settings: read-out: apparent Kd; compound concentrations:100 nM and 1000 nM (sheet 'Samples'); n = 1
# Q6ZSR9 = Q6ZSR9 (human, UniProt Q6ZSR9); design: species or system MV4-11 + K-562 + COLO205 + SK-N-BE2 + OVCAR-8; settings: read-out: apparent Kd, n = 1
# SIK2 = test system: SIK2; design: species or system human, MV4-11 + K-562 + COLO205 + SK-N-BE2 + OVCAR-8; settings: read-out: apparent Kd; compound concentrations:100 nM and 1000 nM (sheet 'Samples'); n = 1
# PRKAG1 = test system: PRKAG1; design: species or system human, MV4-11 + K-562 + COLO205 + SK-N-BE2 + OVCAR-8; settings: read-out: apparent Kd, n = 1
# CSNK2A1;CSNK2A3 = test system: CSNK2A1;CSNK2A3; design: species or system human, MV4-11 + K-562 + COLO205 + SK-N-BE2 + OVCAR-8; settings: read-out: apparent Kd, n = 1
# MELK = test system: MELK; design: species or system human, MV4-11 + K-562 + COLO205 + SK-N-BE2 + OVCAR-8; settings: read-out: apparent Kd, n = 1
# RET = test system: RET; design: species or system human, MV4-11 + K-562 + COLO205 + SK-N-BE2 + OVCAR-8; settings: read-out: apparent Kd, n = 1
# PAK4 = test system: PAK4; design: species or system human, MV4-11 + K-562 + COLO205 + SK-N-BE2 + OVCAR-8; settings: read-out: apparent Kd; compound concentrations:100 nM and 1000 nM (sheet 'Samples'); n = 1
# [1] = compound concentrations:100 nM and 1000 nM (sheet 'Samples')
# Chain of Q6ZSR9 (Q6ZSR9 whole entry, looked up): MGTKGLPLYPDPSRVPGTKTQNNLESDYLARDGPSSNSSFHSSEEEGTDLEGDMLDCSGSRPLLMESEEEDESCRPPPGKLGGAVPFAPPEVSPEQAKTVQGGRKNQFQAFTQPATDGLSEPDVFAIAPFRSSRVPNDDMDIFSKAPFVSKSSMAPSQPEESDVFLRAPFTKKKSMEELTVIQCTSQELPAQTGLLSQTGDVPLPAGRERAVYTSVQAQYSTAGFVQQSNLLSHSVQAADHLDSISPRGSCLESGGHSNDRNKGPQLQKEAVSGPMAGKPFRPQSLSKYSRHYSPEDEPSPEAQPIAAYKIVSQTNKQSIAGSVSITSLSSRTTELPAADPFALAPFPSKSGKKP
smiles,measurement,setting,value
CN(C)c1ccc2c(c1)/C(=C/Nc1ccc(S(N)(=O)=O)cc1)C(=O)N2 [GW416469X],potency estimated from few doses,"AAK1; compound concentrations: 100 nM and 1000 nM (sheet 'Samples'), CATDS: 7.2948540677608101E-2",1.64 µM
same,potency estimated from few doses,"BMP2K; compound concentrations: 100 nM and 1000 nM (sheet 'Samples'), CATDS: 7.3539976386738704E-2",1.6 µM
same,potency estimated from few doses,"CSNK2A2; compound concentrations: 100 nM and 1000 nM (sheet 'Samples'), CATDS: 7.0643002799247095E-2",1.82 µM
same,potency estimated from few doses,"FLT4; compound concentrations: 100 nM and 1000 nM (sheet 'Samples'), CATDS: 7.3701429425290094E-2",1.59 µM
same,potency estimated from few doses,"NUAK1; compound concentrations: 100 nM and 1000 nM (sheet 'Samples'), CATDS: 0.318304060181621",0.0866 µM
Cc1occc1-c1nc(N)c(OC[C@@H](N)Cc2c[nH]c3ccccc23)cc1-c1cc2c(C)n[nH]c2cn1 [GSK1660450B],potency estimated from few doses,AAK1; [1],1.07 µM
same,potency estimated from few doses,CLK1; [1],0.339 µM
same,potency estimated from few doses,CLK4; [1],0.441 µM
same,potency estimated from few doses,GAK; [1],0.0382 µM
same,potency estimated from few doses,GSK3A; [1],0.273 µM
same,potency estimated from few doses,GSK3B; [1],0.0626 µM
same,potency estimated from few doses,PKN1; [1],0.0876 µM
same,potency estimated from few doses,PKN3,0.845 µM
same,potency estimated from few doses,Q6ZSR9; [1],1.67 µM
same,potency estimated from few doses,SIK2,0.427 µM
O=C1N=C(N[C@@H](CO)Cc2ccccc2)S/C1=C\c1ccc2ncccc2c1 [RO4509200-000],potency estimated from few doses,"AAK1; compound concentrations: 100 nM and 1000 nM (sheet 'Samples'), CATDS: 0.15010438596183701",0.551 µM
same,potency estimated from few doses,"BMP2K; compound concentrations: 100 nM and 1000 nM (sheet 'Samples'), CATDS: 0.102719601142922",1.46 µM
same,potency estimated from few doses,"CLK1; compound concentrations: 100 nM and 1000 nM (sheet 'Samples'), CATDS: 0.20013343303713499",0.329 µM
same,potency estimated from few doses,"CLK4; compound concentrations: 100 nM and 1000 nM (sheet 'Samples'), CATDS: 0.162916549975684",0.47 µM
same,potency estimated from few doses,"Q6ZSR9; compound concentrations: 100 nM and 1000 nM (sheet 'Samples'), CATDS: 0.142532878113064",0.613 µM
CNCC1CCn2c(c(C3=C(c4cn(C)c5ccccc45)C(=O)NC3=O)c3ccccc32)C1 (stereo not drawn) [RO0318676-000],potency estimated from few doses,"AAK1; compound concentrations: 100 nM and 1000 nM (sheet 'Samples'), CATDS: 2.7439250549300399E-2",1.91 µM
same,potency estimated from few doses,"GAK; compound concentrations: 100 nM and 1000 nM (sheet 'Samples'), CATDS: 3.3618066019117501E-2",0.961 µM
same,potency estimated from few doses,"GSK3A; compound concentrations: 100 nM and 1000 nM (sheet 'Samples'), CATDS: 6.7317846208259105E-2",0.171 µM
same,potency estimated from few doses,"GSK3B; compound concentrations: 100 nM and 1000 nM (sheet 'Samples'), CATDS: 7.2494529815898601E-2",0.146 µM
same,potency estimated from few doses,"PKN1; compound concentrations: 100 nM and 1000 nM (sheet 'Samples'), CATDS: 2.8488431691069401E-2",1.65 µM
same,potency estimated from few doses,"PRKAG1; compound concentrations: 100 nM and 1000 nM (sheet 'Samples'), CATDS: 3.0243229141785101E-2",1.34 µM
same,potency estimated from few doses,"Q6ZSR9; compound concentrations: 100 nM and 1000 nM (sheet 'Samples'), CATDS: 2.7484619244742201E-2",1.89 µM
NS(=O)(=O)c1ccc(NC=C2C(=O)Nc3ccc4ncsc4c32)cc1 [GW589933X],potency estimated from few doses,"AAK1; compound concentrations: 100 nM and 1000 nM (sheet 'Samples'), CATDS: 2.8569630231133399E-2",0.376 µM
same,potency estimated from few doses,"BMP2K; compound concentrations: 100 nM and 1000 nM (sheet 'Samples'), CATDS: 4.4159404649836601E-2",0.151 µM
same,potency estimated from few doses,"CLK1; compound concentrations: 100 nM and 1000 nM (sheet 'Samples'), CATDS: 1.74105303489548E-2",1.59 µM
same,potency estimated from few doses,"CLK4; compound concentrations: 100 nM and 1000 nM (sheet 'Samples'), CATDS: 2.0435296344387299E-2",0.913 µM
same,potency estimated from few doses,"CSNK2A1;CSNK2A3; compound concentrations: 100 nM and 1000 nM (sheet 'Samples'), CATDS: 2.5198594058055201E-2",0.51 µM
same,potency estimated from few doses,"CSNK2A2; compound concentrations: 100 nM and 1000 nM (sheet 'Samples'), CATDS: 3.3899738232558103E-2",0.257 µM
same,potency estimated from few doses,"FLT4; compound concentrations: 100 nM and 1000 nM (sheet 'Samples'), CATDS: 2.0623462365067999E-2",0.888 µM
same,potency estimated from few doses,"GSK3A; compound concentrations: 100 nM and 1000 nM (sheet 'Samples'), CATDS: 1.8552119857048799E-2",1.25 µM
same,potency estimated from few doses,"MELK; compound concentrations: 100 nM and 1000 nM (sheet 'Samples'), CATDS: 1.7288492944947598E-2",1.63 µM
same,potency estimated from few doses,"Q6ZSR9; compound concentrations: 100 nM and 1000 nM (sheet 'Samples'), CATDS: 4.56646208861472E-2",0.141 µM
same,potency estimated from few doses,"RET; compound concentrations: 100 nM and 1000 nM (sheet 'Samples'), CATDS: 1.8914319657445101E-2",1.17 µM
Cl.Cn1cc(C2=C(c3c4n(c5ccccc35)CCNC4)C(=O)NC2=O)c2ccccc21 [RO0318365-001],potency estimated from few doses,"AAK1; compound concentrations: 100 nM and 1000 nM (sheet 'Samples'), CATDS: 5.2349611072723602E-2",1.48 µM
same,potency estimated from few doses,"FLT4; compound concentrations: 100 nM and 1000 nM (sheet 'Samples'), CATDS: 5.0705018296343198E-2",1.61 µM
same,potency estimated from few doses,"GAK; compound concentrations: 100 nM and 1000 nM (sheet 'Samples'), CATDS: 6.7472142671723495E-2",0.831 µM
same,potency estimated from few doses,"GSK3A; compound concentrations: 100 nM and 1000 nM (sheet 'Samples'), CATDS: 0.111142354700942",0.357 µM
same,potency estimated from few doses,"GSK3B; compound concentrations: 100 nM and 1000 nM (sheet 'Samples'), CATDS: 0.121394136436775",0.314 µM
same,potency estimated from few doses,"Q6ZSR9; compound concentrations: 100 nM and 1000 nM (sheet 'Samples'), CATDS: 5.14338241951754E-2",1.55 µM
same,potency estimated from few doses,"RET; compound concentrations: 100 nM and 1000 nM (sheet 'Samples'), CATDS: 5.70762931789019E-2",1.19 µM
COc1cc[nH]c1/C=C1\C(=O)Nc2ccc(F)c(C#C[C@@H](O)[C@@H](N)[C@@H](C)O)c21 [RO0283120-000],potency estimated from few doses,AAK1; [1],0.171 µM
same,potency estimated from few doses,BMP2K; [1],0.0843 µM
same,potency estimated from few doses,CLK4; [1],1.36 µM
same,potency estimated from few doses,CSNK2A1;CSNK2A3; [1],0.75 µM
same,potency estimated from few doses,CSNK2A2; [1],0.497 µM
same,potency estimated from few doses,FLT4; [1],1.67 µM
same,potency estimated from few doses,GAK; [1],0.868 µM
same,potency estimated from few doses,MELK; [1],0.679 µM
same,potency estimated from few doses,NUAK1; [1],0.0203 µM
same,potency estimated from few doses,PAK4,0.35 µM
same,potency estimated from few doses,PKN1; [1],0.959 µM
same,potency estimated from few doses,PRKAG1; [1],0.821 µM
same,potency estimated from few doses,Q6ZSR9; [1],0.208 µM
same,potency estimated from few doses,RET; [1],0.117 µM
same,potency estimated from few doses,SIK2,0.878 µM
